Results from PubChem BioAssay (NCI).
The panel holds about 83,000 compounds, 20% with a hit somewhere; the sample as a whole holds those more often.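 Activity criterion: percent growth below 10, measured after cells in 96-well plates were exposed to a single compound concentration for 48 hours.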 Active and inactive are the calls of the source.

Key:
Assay in all cases: NCI-60 one-dose screen, 48 h (100 = growth as untreated, 0 = no growth, -100 = all killed)
Settings in all cases: 10 µM unless noted
RPMI-8226 leukemia = system: RPMI-8226 leukemia
OVCAR-8 ovarian = system: OVCAR-8 ovarian
OVCAR-5 ovarian = system: OVCAR-5 ovarian
SK-OV-3 ovarian = system: SK-OV-3 ovarian
IGROV1 ovarian = system: IGROV1 ovarian
OVCAR-3 ovarian = system: OVCAR-3 ovarian
HS 578T breast = system: HS 578T breast
NCI/ADR-RES ovarian = system: NCI/ADR-RES ovarian
T-47D breast = system: T-47D breast
OVCAR-4 ovarian = system: OVCAR-4 ovarian

Measured: growth

CCCCOCc1cc(CN2CCN(C)CC2)c(O)c2ncccc12
inactive: RPMI-8226 leukemia 48.2% | OVCAR-8 ovarian 27.1% | OVCAR-5 ovarian 73% | SK-OV-3 ovarian 42.5% | IGROV1 ovarian 80.8% | OVCAR-3 ovarian 23.9% | HS 578T breast 79.3% | T-47D breast 67.3%
active: NCI/ADR-RES ovarian 5.45%

CCCC(c1nnnn1C1CCCCC1)N1CCN(C(=O)c2ccco2)CC1 (configuration not stated)
inactive: RPMI-8226 leukemia 28.9% | OVCAR-8 ovarian 86.4% | OVCAR-5 ovarian 89.4% | SK-OV-3 ovarian 79.5% | IGROV1 ovarian 69.2% | OVCAR-3 ovarian 25.2% | HS 578T breast 60.7% | NCI/ADR-RES ovarian 46.1% | T-47D breast 92.9%

N#C/C(=C\c1c(-c2ccccc2)[nH]c2ccccc12)C(=O)c1ccccc1
inactive: OVCAR-8 ovarian 46.9% | OVCAR-5 ovarian 70.5% | SK-OV-3 ovarian 57.4% | HS 578T breast 16% | T-47D breast 39%
active: RPMI-8226 leukemia -0.917% | OVCAR-3 ovarian -7.05% | NCI/ADR-RES ovarian 6.15%

COc1ccc(Cn2c(Br)c3c(c2-c2cc(OC)c(OC)c(OC)c2)CCc2sc(NC(=O)c4ccc(OC)cc4)nc2-3)cc1
inactive: RPMI-8226 leukemia 81.7% | OVCAR-8 ovarian 96% | OVCAR-5 ovarian 102% | SK-OV-3 ovarian 108% | IGROV1 ovarian 79.2% | OVCAR-3 ovarian 92.7% | HS 578T breast 83.7% | NCI/ADR-RES ovarian 89.2% | T-47D breast 77.3%

COCCN(C(=O)Cc1cccs1)C(C(=O)NCc1ccc(OC)cc1)c1ccc(C(C)C)cc1 (configuration not stated)
inactive: RPMI-8226 leukemia 93.2% | OVCAR-8 ovarian 80.9% | OVCAR-5 ovarian 106% | SK-OV-3 ovarian 87.5% | OVCAR-3 ovarian 51.5% | HS 578T breast 76.2% | NCI/ADR-RES ovarian 73.8% | T-47D breast 87%

COc1ccc(C(O)(CCC(C)C)C(CN2CCOCC2)c2ccc(Cl)cc2)cc1 (configuration not stated)
inactive: RPMI-8226 leukemia 46.8% | OVCAR-8 ovarian 67.1% | OVCAR-5 ovarian 103% | SK-OV-3 ovarian 97.7% | IGROV1 ovarian 85.1% | HS 578T breast 103% | NCI/ADR-RES ovarian 29.4% | T-47D breast 87.5%
active: OVCAR-3 ovarian 6.49%

COc1ccccc1N1CCN(C(CNS(=O)(=O)c2ccc(Cl)cc2)c2cccnc2)CC1 (configuration not stated)
inactive: RPMI-8226 leukemia 27.5% | OVCAR-8 ovarian 100% | OVCAR-5 ovarian 113% | SK-OV-3 ovarian 108% | OVCAR-3 ovarian 75.4% | HS 578T breast 88.3% | NCI/ADR-RES ovarian 93.9% | T-47D breast 102%

O=C(Nc1ccccc1O)c1ccc(-c2ccc(Cl)cc2Cl)o1
inactive: RPMI-8226 leukemia 74.1% | OVCAR-8 ovarian 94.3% | OVCAR-5 ovarian 99.2% | SK-OV-3 ovarian 94.5% | IGROV1 ovarian 88.3% | OVCAR-3 ovarian 85.6% | HS 578T breast 93.8% | NCI/ADR-RES ovarian 90.3% | T-47D breast 77.2%

Cc1ccc(Cn2c(N3CCC(C(=O)NCc4cccs4)CC3)nc3ccccc32)cc1
inactive: RPMI-8226 leukemia 73.7% | OVCAR-8 ovarian 94.3% | OVCAR-5 ovarian 107% | SK-OV-3 ovarian 97.4% | OVCAR-3 ovarian 76.6% | HS 578T breast 79.9% | NCI/ADR-RES ovarian 86.2% | T-47D breast 114%

COC(=O)/C(CCC=C(C)C)=C1\[C@@H](OC(C)=O)C[C@@]2(C)[C@H]1C[C@@H](O)[C@H]1[C@@]3(C)CC[C@H](NC(=O)c4cnccn4)[C@@H](C)[C@@H]3CC[C@@]12C
inactive: RPMI-8226 leukemia 75.8% | OVCAR-8 ovarian 92.5% | OVCAR-5 ovarian 109% | OVCAR-3 ovarian 108% | HS 578T breast 96.4% | NCI/ADR-RES ovarian 99.4% | T-47D breast 87.4%

COc1ccc(Nc2nc(N/N=C/c3ccc(O)cc3)nc(Nc3ccc([N+](=O)[O-])cc3)n2)cc1
inactive: RPMI-8226 leukemia 99.7% | OVCAR-8 ovarian 100% | OVCAR-4 ovarian 111% | SK-OV-3 ovarian 112% | IGROV1 ovarian 121% | OVCAR-3 ovarian 124% | HS 578T breast 110% | NCI/ADR-RES ovarian 109% | T-47D breast 109%

C1CCN(c2nc(N3CCCCC3)nc(N3CCOCC3)n2)CC1
inactive: RPMI-8226 leukemia 100% | OVCAR-8 ovarian 96.4% | OVCAR-4 ovarian 96% | SK-OV-3 ovarian 99.6% | IGROV1 ovarian 104% | OVCAR-3 ovarian 118% | HS 578T breast 112% | NCI/ADR-RES ovarian 103% | T-47D breast 86.2%

COc1ccc(-c2nocc2-c2cccs2)cc1
inactive: RPMI-8226 leukemia 124% | OVCAR-8 ovarian 110% | OVCAR-4 ovarian 99% | SK-OV-3 ovarian 105% | OVCAR-3 ovarian 108% | HS 578T breast 91.1% | NCI/ADR-RES ovarian 110% | T-47D breast 75.7%

CCOC(=O)c1sc(-c2ccc(OS(=O)(=O)c3ccccc3[N+](=O)[O-])c(C=O)c2)nc1C
inactive: RPMI-8226 leukemia 37.2% | OVCAR-8 ovarian 56.5% | OVCAR-4 ovarian 33% | SK-OV-3 ovarian 117% | OVCAR-3 ovarian 23.5% | HS 578T breast 96.3% | NCI/ADR-RES ovarian 61.6% | T-47D breast 28.4%

O=c1nc2sc3nc4ccccc4cc3cc-2s1
inactive: RPMI-8226 leukemia 128% | OVCAR-8 ovarian 112% | OVCAR-4 ovarian 115% | SK-OV-3 ovarian 108% | IGROV1 ovarian 127% | OVCAR-3 ovarian 140% | HS 578T breast 79.9% | NCI/ADR-RES ovarian 103% | T-47D breast 119%

CC[C@H](C)[C@@H](C(=O)OC)n1cc(CNC(=O)[C@@H](Cc2ccccc2)NC(=O)OCc2ccccc2)nn1
inactive: RPMI-8226 leukemia 90.1% | OVCAR-8 ovarian 91.3% | OVCAR-4 ovarian 105% | SK-OV-3 ovarian 109% | IGROV1 ovarian 92.2% | OVCAR-3 ovarian 115% | HS 578T breast 101% | NCI/ADR-RES ovarian 94.4% | T-47D breast 107%

O=C(NC1CCN(Cc2ccccc2)CC1)c1cc(C(=O)NC2CCN(Cc3ccccc3)CC2)cc(C(=O)NC2CCN(Cc3ccccc3)CC2)c1
inactive: RPMI-8226 leukemia 56.4% | OVCAR-8 ovarian 91.9% | OVCAR-4 ovarian 60.5% | SK-OV-3 ovarian 79.8% | OVCAR-3 ovarian 87% | HS 578T breast 79.6% | NCI/ADR-RES ovarian 82.1% | T-47D breast 72.5%
active: IGROV1 ovarian -33.7%

CCC(C)(C)C(=O)O[C@H]1C[C@@H](C)C=C2C=C[C@H](C)[C@H](CC[C@@H]3CC=CC(=O)O3)[C@H]21
inactive: OVCAR-8 ovarian 61.6% | OVCAR-4 ovarian 106% | SK-OV-3 ovarian 115% | OVCAR-3 ovarian 51.2% | HS 578T breast 94.6% | NCI/ADR-RES ovarian 90.6% | T-47D breast 80.8%
active: RPMI-8226 leukemia -16.7%

CCOc1cccc(/C=N\Nc2nc(=O)cc(C(=O)OC)s2)c1O
inactive: RPMI-8226 leukemia 57.6% | OVCAR-8 ovarian 66.9% | OVCAR-4 ovarian 49.3% | SK-OV-3 ovarian 95.6% | IGROV1 ovarian 61.8% | OVCAR-3 ovarian 29.7% | HS 578T breast 90.4% | NCI/ADR-RES ovarian 32.3% | T-47D breast 37.8%

COC(=O)/C(=C\c1c(-c2ccccc2)[nH]c2ccccc12)S(C)(=O)=O
inactive: OVCAR-8 ovarian 36.7% | OVCAR-4 ovarian 63.9% | SK-OV-3 ovarian 39.8% | T-47D breast 27%
active: RPMI-8226 leukemia -14.8% | OVCAR-3 ovarian -46% | HS 578T breast -9.62% | NCI/ADR-RES ovarian -13%

COc1ccc(CCN2C(=O)CCSC2=S)cc1OC
inactive: RPMI-8226 leukemia 37.4% | OVCAR-8 ovarian 97.2% | OVCAR-4 ovarian 90.5% | SK-OV-3 ovarian 105% | IGROV1 ovarian 107% | OVCAR-3 ovarian 105% | HS 578T breast 93.7% | NCI/ADR-RES ovarian 103% | T-47D breast 43.4%

COc1cc(C(=O)NN=C2c3ccccc3-c3ccccc32)cc(OC)c1OC
inactive: RPMI-8226 leukemia 23% | OVCAR-8 ovarian 34.5% | OVCAR-4 ovarian 55.5% | SK-OV-3 ovarian 22.9% | IGROV1 ovarian 32.3% | HS 578T breast 50.6% | NCI/ADR-RES ovarian 23.3% | T-47D breast 37.8%
active: OVCAR-3 ovarian -1.71%

CC1=C(C(=O)OCC2CCN(C(=O)OC(C)(C)C)CC2)[C@@H](c2cccc(C#N)c2)C2=C(CC(C)(C)CC2=O)N1
inactive: RPMI-8226 leukemia 32.3% | OVCAR-8 ovarian 37.5% | OVCAR-4 ovarian 67.3% | SK-OV-3 ovarian 66.5% | OVCAR-3 ovarian 52.4% | HS 578T breast 64.5% | NCI/ADR-RES ovarian 44.7% | T-47D breast 56.1%

Cc1ccc(OCCCCCCNCCO)c(C)c1
active: RPMI-8226 leukemia 9.43% | OVCAR-8 ovarian -10% | IGROV1 ovarian -4.59% | NCI/ADR-RES ovarian 8.9% | T-47D breast 5.9%
inactive: OVCAR-4 ovarian 16.8% | SK-OV-3 ovarian 16.8% | OVCAR-3 ovarian 24% | HS 578T breast 18.5%

COc1cc2nc(NC3CCC3)nc(NC3CCN(C(C)C)CC3)c2cc1OC
inactive: OVCAR-8 ovarian 58.2% | OVCAR-4 ovarian 62.5% | IGROV1 ovarian 75.1% | OVCAR-3 ovarian 85.7% | HS 578T breast 66.2% | NCI/ADR-RES ovarian 96.9%
active: RPMI-8226 leukemia -7.43% | T-47D breast -7.17%

Nc1nc2c(ncn2[C@@H]2O[C@H](CS)[C@@H](O)[C@H]2O)c(=O)[nH]1
inactive: RPMI-8226 leukemia 94.9% | OVCAR-8 ovarian 99.2% | OVCAR-5 ovarian 93.3% | IGROV1 ovarian 103% | OVCAR-3 ovarian 104% | HS 578T breast 99.6% | NCI/ADR-RES ovarian 104% | T-47D breast 107%

O=C(/C=C/c1ccc(Cl)cc1)c1ccc(Nc2nc(NCCO)nc(N3CCOCC3)n2)cc1
inactive: RPMI-8226 leukemia 12.3% | OVCAR-8 ovarian 83.6% | OVCAR-5 ovarian 101% | IGROV1 ovarian 84% | OVCAR-3 ovarian 63.1% | HS 578T breast 90.7% | NCI/ADR-RES ovarian 88.9% | T-47D breast 67.1%

COC(=O)[C@H](NC(=O)C1(C)CCC[C@]2(C)[C@H]3C[C@H]4C(C(C)C)=C[C@]3(CC[C@@H]12)[C@@H]1C(=O)CCC(=O)[C@@H]14)C(C)C (some centres not stated)
inactive: RPMI-8226 leukemia 103% | OVCAR-8 ovarian 101% | OVCAR-5 ovarian 98.7% | OVCAR-3 ovarian 109% | HS 578T breast 92.9% | NCI/ADR-RES ovarian 96.1% | T-47D breast 94.2%

COc1ccc2occ(C3=C(c4c[nH]c5ccccc45)C(=O)NC3=O)c2c1
inactive: RPMI-8226 leukemia 53% | OVCAR-8 ovarian 63.9% | IGROV1 ovarian 41.5% | OVCAR-3 ovarian 26.8% | HS 578T breast 33.9% | NCI/ADR-RES ovarian 20.5% | T-47D breast 57%
active: OVCAR-4 ovarian -24.3%

CCN1C(=O)N(CC)C2C1NN=c1s/c(=C3\C(=O)N(CC(C)(C)C)c4ccccc43)c(=O)n12 (configuration not stated)
active: OVCAR-3 ovarian -18.4%
inactive: RPMI-8226 leukemia 36.7% | OVCAR-8 ovarian 32.7% | OVCAR-5 ovarian 51.1% | IGROV1 ovarian 24.1% | HS 578T breast 18.9% | NCI/ADR-RES ovarian 11.3% | T-47D breast 58.1%
